Here are results for 108 compounds from PubChem BioAssay AID581 (PCMD, 2007).

In all, about 62,000 compounds went through this assay and about 95 (0.2%) were called active. The entries come from a sample that favours actives as a whole. Unmarked numbers belong to inactive results.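 The calls were made as follows: active = inhibition above 20% in each of the two mixture wells holding the compound; inactive = inhibition of 20% or less in either well.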

In this assay the target is Cathepsin G (Homo sapiens) (UniProt P08311). The assay is described as follows: human cathepsin G inhibitors, primary screen, biochemical, pooled compound mixtures, AMC fluorescence (AID 581).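 Also: 0% = enzyme control without mixture and 100% = blank lacking enzyme.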 The settings on record: purified enzyme, AMC-tetrapeptide fluorescence, active compounds read high, screened at 5 µM (by protocol).
Chain of Cathepsin G (Homo sapiens) (P08311 21-244 limits assumed): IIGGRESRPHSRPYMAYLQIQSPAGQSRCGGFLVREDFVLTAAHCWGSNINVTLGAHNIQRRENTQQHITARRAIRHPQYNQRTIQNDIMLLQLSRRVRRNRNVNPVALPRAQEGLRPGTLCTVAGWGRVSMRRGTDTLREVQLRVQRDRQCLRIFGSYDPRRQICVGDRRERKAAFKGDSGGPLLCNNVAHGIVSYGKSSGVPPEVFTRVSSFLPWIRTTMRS
For the compound `Cn1c(=O)[nH]c(=O)c2c1nc(N(CCO)Cc1ccccc1)n2Cc1ccccc1Cl`, the inhibition was 5.71%.
Take `O=C(CCCN1C(=O)CSc2ncccc21)N1CCN(c2cccc(C(F)(F)F)c2)CC1`: the inhibition is 1.22%.
On to `O=C(c1cc(-c2cccc(O)c2)on1)N1CCc2ccccc2C1`, for which the inhibition was 5.56%.
To `CC1(C)CC(=O)C=C(NC2CC(C)(C)NC(C)(C)C2)C1` belongs 6.34%; to `COc1ccc(N2C(=O)C3CCCN3C2c2cccc(OC)c2)cc1` (stereo not drawn), -5.7%; to `O=c1ccn(Cc2ccccc2Cl)cc1`, -1.12%.
For `CCC(C)Sc1nc(C)nc2c1c(=O)n(C)c(=O)n2C` (stereo not drawn), the inhibition is 8.64%.
For the compound `O=C1Nc2c(Br)cc(Br)cc2C1(O)N1CCOCC1` (stereo not drawn), the inhibition was 1.49%.
The result for `Cn1c(=O)c2c(n(Cc3ccccc3)c1=O)NC(=O)C2CC(=O)N1CCc2ccccc2C1` (stereo not drawn) reads 4.22%; that for `C1=C(N2CCOCC2)/C(=C/c2nc3ccccc3[nH]2)CC1`, 12.8%.
Take `COc1ccc(OC)c(NC(=O)CN2CCN(C(=O)c3ccco3)CC2)c1`: the inhibition is 9.79%.
On to `CC1(N2CCOCC2)CC2(O)C(=[N+]1[O-])CCc1nonc12` (stereo not drawn), for which the inhibition was 11.9%.
The result for `CC(=O)N(CC1CCCO1)C1(C(=O)NC2CCCC2)CCCCC1` (stereo not drawn) reads 10.3%; that for `Cc1ccc(-n2c(N)c(C(=O)N3CCOCC3)sc2=S)c(C)c1`, 11.4%; that for `Fc1ccc(Br)cc1/C=N/n1cnnc1`, -0.86%.
To `COCCCn1c2nc3ccccc3nc2c2c(=O)n(Cc3ccc(Cl)cc3)c(C)nc21` belongs 7.46%.
To `COCCNC(=O)C(C#N)c1nc2ccccc2nc1N1CCN(Cc2ccc3c(c2)OCO3)CC1` (stereo not drawn) belongs 8.39%; to `O=C1CCC(C(=O)Nc2ccc(OC(F)F)cc2)N1` (stereo not drawn), 1.46%; to `C/C(N)=C(\C#N)C(=O)NCCc1ccccn1`, 2.5%.
In the case of `Cc1cc2c(cc1C)NC(c1ccccn1)C1=C(CC(C)(C)CC1=O)N2` (stereo not drawn), the inhibition is 9.5%.
To `Cc1nc(-c2ccc(NC(=O)c3cccs3)cc2)cs1` belongs 8.02%; to `O=C(CC1CCCCC1)Nc1c2c(nn1-c1ccc(F)cc1)CS(=O)(=O)C2`, -0.2%.
For `CC1(C)CC(=O)c2cc(OCC(=O)NCC3CCCO3)ccc2O1` (stereo not drawn), the inhibition is 4.79%.
The result for `CCCN1Cc2cccc(C(=O)NCc3ccccc3)c2C1=O` reads -0.625%.
Turning to `COc1ccc2occ(C(=O)c3ccc(N=C(C)N(C)C)cc3)c2c1`, the inhibition was -7.35%.
To `CC1C=CCC2C(=O)N(c3cccc(C(=O)N4CCCCCC4)c3)C(=O)C12` (stereo not drawn) belongs 9.22%.
To `COc1cccc2cc(C(C)N(CCCN3CCOCC3)C(=O)Nc3ccc(Cl)cc3)oc12` (stereo not drawn) belongs 1.68%.
As to `O=C(Nc1cc(=O)[nH]c2ncnn12)c1ccccc1Cl`, the inhibition was -3.08%.
To `COC(=O)c1ccccc1NC(=O)C1CCN(S(=O)(=O)c2cc(OC)ccc2OC)CC1` belongs 2.31%.
With `CN(C)/C=C1/Nc2ccccc2C1=O`, the inhibition is -0.82%.
Consider `CSCCC1NC2(C(=O)Nc3ccc(Cl)cc32)[C@@H]2C(=O)N(C3CCCC3)C(=O)[C@H]12` (stereo partly drawn), for which the inhibition was 17.3%.
As for `O=C1CCc2cc(S(=O)(=O)N3CCC(C(=O)NCc4ccccc4Cl)CC3)ccc2N1`, the inhibition was 11%.
The result for `Cc1ccc(N2C(=O)c3oc4ccccc4c(=O)c3C2c2cccnc2)nc1` (stereo not drawn) reads 10.5%; that for `Cc1ccc(-c2nc(CS(=O)CC(=O)NC3CCCC3)c(C)o2)cc1` (stereo not drawn), -3.33%; that for `CNC(=O)n1ccc(C(=O)N2CCCCC2)n1`, 11%.
Consider `CCCCn1nc(C(=O)N2CCc3ccccc32)c2ccccc2c1=O`, for which the inhibition is -0.085%.
The result for `CCOc1c(N2CCCCC2)c(=O)c1=O` reads -3.4%; that for `COCCn1c(SCC(=O)Nc2cc(Cl)ccc2OC)nc2c(c1=O)SC(C)C2` (stereo not drawn), 9.03%.
The result for `CCOC(=O)c1c(NC(=O)CSc2nnc(Cc3csc(N)n3)n2C)sc(C)c1C` reads -4.19%; that for `COC(=O)c1ccc(OC(=O)c2nn(C)cc2Cl)c(OC)c1`, 1.08%; that for `O=C(CSc1nnc(-c2cccs2)n1Cc1ccco1)c1ccc2c(c1)OCO2`, 7.29%.
The result for `CSc1ccc(S(=O)(=O)Nc2cccc(F)c2)cc1` reads -1.91%; that for `Cn1cccc1Cc1nnc(SCC(=O)NCc2ccc3c(c2)OCO3)n1CCc1ccccc1`, 10.5%; that for `Cc1cc(C)nc(N2C(=O)CC(Cc3ccccc3)C2=O)n1` (stereo not drawn), -4.68%.
With `CCCNC(=O)Nc1ccccc1C(=O)Nc1ccc(OC)cc1`, the inhibition was 4.04%.
The result for `CN1CCN(c2nc3c(c(=O)[nH]c(=O)n3C)n2Cc2cccc3ccccc23)CC1` reads 14.6%; that for `CC(=O)CCS(=O)(=O)c1ccc(C)c(C)c1`, -14.8%; that for `COc1ccc(-c2nc(CS(=O)CC(=O)N3CCc4ccccc4C3)c(C)o2)cc1` (stereo not drawn), 2.91%.
For the compound `CCOC(=O)CSc1nnc(-c2ccncc2)o1`, the inhibition was 7.88%.
To `O=C(COc1ccccc1Cl)Nn1cnnc1` belongs 3.79%; to `CCOC(=O)C1CCCN(C(=O)c2ccc(CS(=O)(=O)c3ccc(Br)cc3)o2)C1` (stereo not drawn), 7.41%.
In the case of `Cc1cccc(-n2c(Cc3cc(=O)[nH]c(=O)[nH]3)nnc2SC(C)C)c1`, the inhibition is 10.3%.
Take `Cc1cc(C)c(C)c(S(=O)(=O)Nc2ccc(O)cc2)c1C`: the inhibition is -0.38%.
The result for `Cn1c(CC(=O)Nc2ccccc2)nnc1SCC(=O)c1ccccc1` reads -0.18%; that for `Cc1cc(C(=O)Nc2c(C)n(C)n(-c3ccccc3)c2=O)cs1`, 8.47%; that for `O=C1N(Cc2ccc3c(c2)OCO3)c2ccccc2C1(O)c1c[nH]c2ccccc12` (stereo not drawn), 1.27%.
Regarding `O=C(CN1CCOCC1)N1CCCc2c1c(=O)oc1ccc(OCc3ccccc3)cc21`, the inhibition was -5.32%.
The result for `O=C(CCN1C(=O)C2C3C=CC(C3)C2C1=O)Nc1ccccc1F` (stereo not drawn) reads 6.93%; that for `CCN(c1ccc2c(c1)OCO2)S(=O)(=O)c1cc(Br)cc2c1N(C(=O)C1CC1)CC2`, 2.07%.
In the case of `O=C(O)C1CC=C(Cl)CC1C(=O)NCc1ccccc1` (stereo not drawn), the inhibition was 12.7%.
With `Cc1cccc(NC(=O)COc2ccc(Br)cc2C)n1`, the inhibition was 2.75%.
The result for `CC(C)C(=O)Nc1cccc(C(=O)Nc2ccc3c(c2)OCO3)c1` reads 10.1%; that for `Cc1cc(=O)[nH]c(SCc2cc(Cl)ccc2OC(F)F)n1`, 8.17%; that for `COc1cccc(C2/C(=C(/O)c3ccncc3)C(=O)C(=O)N2CCCN(C)C)c1` (stereo not drawn), 6.68%.
The result for `O=C(O)CN1C(=O)CC(Cc2ccccc2)C1=O` (stereo not drawn) reads -0.115%; that for `COCCCN1C(=O)c2ccc(C(=O)Nc3ccc(OC)cc3OC)cc2C1=O`, -4.08%; that for `CCCCNC(=O)CSc1nccn1Cc1ccccc1`, -4.63%.
Take `Cc1ccccc1OCCC(=O)Nc1c(C)n(C)n(-c2ccccc2)c1=O`: the inhibition is 16.9%.
In the case of `CCCCn1c(SCc2ncc(-c3ccccc3)o2)nc2cc(S(N)(=O)=O)ccc21`, the inhibition was 13.9%.
The result for `CCc1nc2oc3ccccc3c(=O)c2c(=O)n1Cc1ccc(OC)cc1` reads -20.5%.
In the case of `C[C@H](NC(=O)NCCc1ccccc1)C(=O)O`, the inhibition is 2.02%.
The result for `CN(C)c1ccc(CNC23CN4CN(CN(C4)C2)C3)cc1` reads -0.235%; that for `CC1(C)CC(=O)C(C=NCCC2=CCCCC2)=C(O)C1`, 6.17%.
For the compound `Cc1cc(N=CC2=C(O)CCCC2=O)no1`, the inhibition is 14.9%.
To `CCOc1ccc(CC(=O)Nc2ccc(S(=O)(=O)Nc3cc(C)on3)cc2)cc1OCC` belongs 6.78%; to `Cc1cc(C(F)(F)F)nn1-c1nc(-c2ccco2)cc(C(F)(F)F)n1`, -9.21%.
As to `CCCc1nc2ccccc2c(=O)n1/N=C/c1ccc(O)c(O)c1`, the inhibition is 2.2%.
Consider `O=C(NC1CCCCC1)c1ccc2c(=O)n(CC3CCCO3)c(=O)[nH]c2c1` (stereo not drawn), for which the inhibition is -1.31%.
To `Cc1cc(NC(=O)CN2CCC(O)(c3cccc(F)c3)CC2)no1` belongs 5.96%; to `CC1CCCC(C)N1C(=O)CN1CCN(c2nc(-c3ccc(F)cc3)cs2)CC1` (stereo not drawn), -39.9%; to `COc1ccc2nc(NC(=O)c3ccc(Br)s3)sc2c1`, 10.8%.
To `O=C1CC(c2ccccc2)CC(O)=C1C=NCCN1CCOCC1` (stereo not drawn) belongs 14.8%.
With `O=C(CSc1nnc(-c2ccoc2)o1)N1CCOCC1`, the inhibition was 1.64%.
To `COc1ccc(C2C(C#N)=C(N)Oc3cc(N)ccc32)cc1OC` (stereo not drawn) belongs -2.81%; to `CN(C(=O)c1ccccn1)c1nnc(-c2ccccn2)s1`, 10.6%.
The result for `COC(=O)Nc1c(C)n(C)n(-c2ccccc2)c1=O` reads 11.2%; that for `CC(=O)N1C(=O)C2(Nc3ccccc3N2)c2ccccc21`, -1.99%; that for `CCN(CCCNC(=O)C1CCN(S(=O)(=O)c2cnc[nH]2)CC1)c1ccccc1`, 14.4%.
The result for `CCCOc1ccc(N2CC(C(=O)Nc3ccccn3)CC2=O)cc1` (stereo not drawn) reads 1.22%; that for `CCC(=O)N1CCc2cc(S(=O)(=O)NC(C(=O)N3CCc4ccccc4C3)C(C)C)ccc21` (stereo not drawn), 4.46%.
Regarding `CCOC(=O)c1ccc(NC(=O)CSc2ncccn2)cc1`, the inhibition was -1.62%.
For `COc1ccc2c(c1)CCc1c(C(=O)N3CCCC3)noc1-2`, the inhibition was 18.8%.
To `CCCCCN(C(=O)NC(=O)Nc1ccccc1C)S(C)(=O)=O` belongs 3.6%; to `CC(C)(C)n1nnnc1C(c1ccc2ncccc2c1)N1CCSCC1` (stereo not drawn), -7%; to `CCOC(=O)c1nnn(-c2nonc2OC)c1-c1ccccc1`, -2.37%.
Regarding `CCOC(=O)N1CCN(CC(=O)c2ccc3c(c2)CCN3)CC1`, the inhibition was 10.3%.
The result for `CC1CN(C2CCCCC2)c2nc3c(c(=O)n(C)c(=O)n3C)n2C1` (stereo not drawn) reads -2.58%; that for `c1cc(-n2cnnn2)ccc1NC1=NCCC1`, -2.07%.
Consider `CN(C)c1cc(N)c2ccccc2n1` (tested in a mixture with another compound), for which the inhibition was 2.17%.
The result for `CC1(C)Cc2ccccc2-c2nc(CN3CCOCC3)[nH]c(=O)c21` reads 3.33%; that for `CCN(CC(=O)Nc1ccc2c(c1)OCCO2)Cc1cc(=O)oc2cc(C)c(C)cc12`, 1.52%; that for `CCSC1=C(C#N)C(=O)n2c1cc1c2CCCC1`, 0.675%.
For `N#Cc1c(/N=C/N2CCCC2)oc(-c2ccccc2)c1-c1ccccc1`, the inhibition was 9.67%.
To `CN(c1nc2ccccc2n2c(-c3ccco3)nnc12)S(=O)(=O)c1ccccc1` belongs -5.29%.
To `COc1ccc(C)cc1S(=O)(=O)NC1CCCCC1` belongs 3.27%; to `Cc1cccc(-n2c(O)c(C=Nc3ccccc3N)c(=O)[nH]c2=O)c1`, -2.9%; to `O=C(Nc1ccc2c(c1)OCO2)C1CC(c2c(F)cccc2Cl)=NO1` (stereo not drawn), 9.79%.
To `COc1ccc2nc(N3CCCC(O)C3)c(C#N)cc2c1` (stereo not drawn) belongs 7.5%.
